For part of these data: Results with a measured potency or affinity are listed apart.
Assays:
Staphylococcus aureus = experiment: Antibacterial activity against Staphylococcus aureus MRSA ATCC 43300 (CO-ADD:GP_020); MIC in CAMBH media using NBS plates, by Resazurin F(560/590); type: functional; conditions: Concentration 20 uM, ASSAY_TEST Inhibition of Bacterial Growth, detection method Resazurin, Fluorescence (ex560/em590), MEDIA CAMHB, plate type 384well, CORNING #3640, time 18 hr
Acinetobacter baumannii = experiment: Antibacterial activity against Acinetobacter baumannii ATCC 19606 (CO-ADD:GN_034); MIC in CAMBH media using NBS plates, by Resazurin F(560/590); type: functional; conditions: Concentration 20 uM, ASSAY_TEST Inhibition of Bacterial Growth, detection method Resazurin, Fluorescence (ex560/em590), MEDIA CAMHB, plate type 384well, CORNING #3640, time 18 hr
Escherichia coli = experiment: Antibacterial activity against Escherichia coli ATCC 25922 (CO-ADD:GN_001); MIC in CAMBH media using NBS plates, by Resazurin F(560/590); type: functional; conditions: Concentration 20 uM, ASSAY_TEST Inhibition of Bacterial Growth, detection method Resazurin, Fluorescence (ex560/em590), MEDIA CAMHB, plate type 384well, CORNING #3640, time 18 hr
Klebsiella pneumoniae = conditions: Concentration 20 uM; ASSAY_TEST Inhibition of Bacterial Growth; detection method Absorption (OD600); MEDIA CAMHB; plate type 384well; NBS; CORNING #3640; time 18 hr
Candida albicans = conditions: 20 µM
Cryptococcus neoformans = conditions: Concentration 20 uM; ASSAY_TEST Inhibition of Fungal Growth; detection method Resazurin; Absorption (OD600-OD570); plate type 384well; NBS; CORNING #3640

| Structure (SMILES) | Inhibition (Staphylococcus aureus) [%] | Inhibition (Acinetobacter baumannii) [%] | Inhibition (Escherichia coli) [%] | Inhibition (Klebsiella pneumoniae) [%] | Inhibition (Candida albicans) [%] | Inhibition (Cryptococcus neoformans) [%] |
| --- | --- | --- | --- | --- | --- | --- |
| COC1OC(CO)C(N=C(C)C)C1O (stereo not drawn) | -11.36 | -14 | 0.14 | 2.78 | 0.83 | -10.33 |
| CCCc1nc2c(=O)n(C)c(=O)n(C)c2[nH]1 | 14.39 | -13.67 | 8.23 | 14.55 | 2.02 | -4.69 |
| N=C(NOC(=O)c1ccccc1)C(Cc1ccccc1)C(=O)NOC(=O)c1ccccc1 (stereo not drawn) | 11.08 | -11.45 | 18.34 | 10.4 | 7.02 | -11.11 |
| COc1cc(C(=O)c2cocc2C(=O)c2ccc3c(c2)OCO3)cc(OC)c1OC | 27.15 | -6.33 | 12.62 | 6.01 | 3.29 | 14.1 |
| CC1(C)OC2CC(=O)OCC23C1CC(=O)C1(C)C3CCC2(C)C(c3ccoc3)OC(=O)C3OC321 (stereo not drawn) | 21.22 | -6.97 | 8.41 | 8.88 | 0.13 | -7.86 |
| Nc1c(Cl)ncnc1NCCO | -0.51 | -7.14 | 3.3 | 8.13 | 2.14 | -0.36 |
| NC(=O)CCC(C(=O)O)N1C(=O)c2ccc(O)cc2C1=O (stereo not drawn) | 8.42 | 13.26 | -2.7 | 12.88 | 4.99 | -2.28 |
| O=C(Nc1cc(-c2ccccc2)[nH]n1)c1ccc(Cl)cc1 | 11.18 | -15.73 | 6.31 | 6.21 | 8.34 | -8.44 |
| ClCC(CNCc1ccccc1)c1ccccc1 (stereo not drawn) | 7.68 | 11.29 | 0.62 | 19.58 | 5.41 | -7.48 |
| Cn1cnc2ncnn2c1=S | 0.31 | -8.2 | -1.17 | -0.39 | 2.7 | -8.45 |
| O=C(O)c1cccc2c1C(=O)c1cccc3snc-2c13 | 11.24 | 8.28 | -4.32 | 2.89 | 21.9 | -0.5 |
| Cc1ccc(Cl)cc1NC(=O)N(C)CCO | -6.32 | 12.85 | -9.79 | 13.54 | 6.98 | -5.5 |
| NC(=O)c1ccccc1NC(=O)c1ccccc1Cl | -3.45 | -12.19 | 7.56 | 6.89 | 2.67 | -15.77 |
| COc1cccc(NC(S)=Nc2ccc(O)cc2)c1 | -0.11 | -11.24 | 8.79 | 5.3 | 8.24 | -9.84 |
| COc1ccccc1C1OC2=Nc3cc([N+](=O)[O-])ccc3NC2=C1O (stereo not drawn) | 8.5 | -1.62 | 2.79 | 1.15 | 0.19 | -4.37 |
| CC1(C)CC(=O)C(CC(=O)c2ccccc2)=C(NNC(=N)N)C1 | 1.47 | 8.18 | 4.18 | -0.42 | 5.62 | -4.09 |
| O=c1ccn2c(n1)SC(c1ccccc1)C2 (stereo not drawn) | 9.54 | 7.52 | 0.87 | 5.49 | 4.6 | -10.89 |
| COCC(O)Cn1ccnc1[N+](=O)[O-] (stereo not drawn) [MISONIDAZOLE] | -3.32 | 6.49 | 6.97 | 11.9 | 1.35 | -12.64 |
| CC(=O)c1cc(O)c2ccccc2c1O | 4.01 | -14.11 | 0.42 | 7.57 | 24.1 | 6.09 |

| Structure (SMILES) | Inhibition (Staphylococcus aureus) [%] | Inhibition (Acinetobacter baumannii) [%] | Inhibition (Escherichia coli) [%] | Inhibition (Klebsiella pneumoniae) [%] | Inhibition (Candida albicans) [%] | Inhibition (Cryptococcus neoformans) [%] |
| --- | --- | --- | --- | --- | --- | --- |
| CC(C)n1cc(C#N)c(N)n1 | -0.87 | -8.48 | 18.87 | 15.17 | 3.75 | -6.7 |
| O=C(Nc1cccc(-c2ccccc2)c1)N1CCN(C(=O)Nc2cccc(-c3ccccc3)c2)CC1 | 26.71 | -7.47 | 7.55 | 6.58 | -1.22 | -2.57 |
| O=c1cc(-c2ccc(O)cc2)oc2c(O)c(O)c(O)c(O)c12 | 7.67 | -15.85 | 3.54 | 11.62 | 6.97 | -2.27 |
| CN(C)c1ccc(/C=C/c2ccc3ccccc3n2)cc1 | -2.51 | 5.82 | 5.25 | 10.87 | 5.63 | -14.32 |
| COc1ccc(NC2=NC(C)(CO)CS2)cc1 (stereo not drawn) | 33.41 | -4.98 | 1.2 | 15.06 | 1.85 | 5.77 |
| O=C(O)/C=C\C(=O)Nc1nccs1 | 6.29 | -13.11 | 4.99 | 25.17 | 0.91 | -1.21 |
| CC1=CC2=C(C=O)C(=O)[C@](C)(O)[C@@H](O)C2=CO1 | -0.76 | 11.76 | 8.5 | 9.69 | 4.9 | -12.05 |
| Cc1cccc(N2CCN(CC(O)COc3ccc(Cl)cc3)CC2)c1 (stereo not drawn) | 13.02 | 4.97 | 5.23 | 7.2 | 0.39 | -12.55 |
| c1coc(CNc2[nH]cnc3nncc2-3)c1 | 12.65 | -12.11 | 11.54 | 7.55 | 0.96 | -6.46 |
| CC(=O)Oc1ccc(OC(C)=O)c2c1CC1(C)OC1(C)C2 (stereo not drawn) | 13.73 | 5.72 | 3.36 | 9.63 | -0.12 | -11.66 |
| Cc1n[nH]c2c([N+](=O)[O-])c(=O)[nH]c(=O)n12 | 3.86 | -12.95 | 12.3 | 7.43 | 0.29 | -13.65 |
| O=C(Nc1ccc(F)cc1)OCCOc1ccc([N+](=O)[O-])cc1 | 6.26 | 5.22 | -7.06 | 8.41 | 4.71 | -9.23 |
| Nc1cc(O)nc2ncnn12 | 9.25 | -2.47 | 7.96 | 6.69 | -0.84 | -4.53 |
| CCCC1OC(c2cc3c(cc2Cl)OCO3)OCC1CC (stereo not drawn) | 3.15 | -17.34 | 11.31 | 6.46 | 5.6 | -15.5 |
| Nc1nc(Cl)cc(Nc2ccccc2Cl)n1 | 12.37 | 13.94 | -7.98 | 12.81 | 7.79 | 1.11 |
| CCCn1cnc2c(S)nc(N)nc21 | 0.53 | -16.82 | 10 | 2.88 | -1.47 | -9.79 |
| NC(=O)c1nc2c([nH]c1=O)CCCC2 | 15.95 | -15.59 | 13.49 | -0.68 | -0.94 | -4.35 |
| O=C(Nc1ccccc1)Nc1ccccn1 | 15.92 | -11.25 | 6.37 | 12.38 | 3.3 | -4.64 |
| COc1cc(O)c(C(=O)/C=C/c2ccccc2)c(OC)c1 [FLAVOKAWAIN B] | 9.23 | 7.33 | 2.45 | 12.32 | 6.59 | -7.74 |

Source: ChEMBL document CHEMBL4296182, “CO-ADD screening of NIH NCI Diversity Set V”
